# Experimental data reported in PubChem BioAssay (Tox21).
# Inconclusive results are not listed. Where a call stands in place of a potency, no number is given. Values without a mark were called inactive. Calls of active or inactive are those of the source. Unless noted, the call rests on the fitted dose curve; in most records, active means well fitted curve in the direction sought with a large enough effect in the repeat runs; inconclusive means weak or mixed curves; inactive means no such curve, though single readings can be large; an effect the other way counts as inactive or inconclusive.
# How the values were obtained:
# [1] = qHTS assay to identify small molecule antagonists of the thyroid receptor (TR) signaling pathway - cell viability counter screen (AID 743064); further: nearly all actives have a fitted effect of over 50% in size
# Procedure, shortened: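 In rat pituitary GH3.TRE-Luc reporter cells co-exposed to compound and 1 nM T3 for 23.5 h, cytotoxicity was assessed with CellTiter-Fluor in the same wells, read by fluorescence.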
# [2] = system: thyroid hormone receptor (rat, GH3 cells); experiment: qHTS assay to identify small molecule agonists of the thyroid receptor (TR) signaling pathway (AID 743066; calls by dose curve)
# [3] = molecular target: Estrogen receptor (Homo sapiens) (UniProt P03372); experiment: qHTS assay to identify small molecule antagonists of the estrogen receptor alpha (ER-alpha) signaling pathway (AID 743069; active means well fitted curve in the direction sought with a large enough effect in the signal ratio in the repeat runs, not every such curve was filed as active; the % refers to the signal ratio)
# Procedure, shortened: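 Beta-lactamase FRET fluorescence is read after 2 hr at room temperature with LiveBLAzer B/G substrate. Before that, ER-alpha-bla HEK293 cells sit 4 hr after plating, then receive compound plus 17beta-estradiol and incubate 18 hr at 37C.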
# [4] = qHTS assay to identify small molecule antagonists of the estrogen receptor alpha (ER-alpha) signaling pathway - cell viability counter screen (AID 743074; calls by dose curve;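 further: HEK293 cells carrying ER-alpha-UAS-bla reporter stimulated with 17beta-estradiol; nearly all actives have a fitted effect of over 45% in size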)
# [5] = molecular target: Estrogen receptor (Homo sapiens) (UniProt P03372); experiment: qHTS assay to identify small molecule agonists of the estrogen receptor alpha (ER-alpha) signaling pathway (AID 743075; calls by dose curve;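 further: HEK293 GripTite cells with ER-alpha and UAS-driven beta-lactamase reporter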)
# [6] = molecular target: Estrogen receptor (Homo sapiens) (UniProt P03372); experiment: qHTS assay to identify small molecule agonists of the estrogen receptor alpha (ER-alpha) signaling pathway using the BG1 cell line (AID 743079); further: nearly all actives have a fitted effect of over 20% in size; further: potency means the concentration at half of the fitted maximal effect
# [7] = qHTS assay to identify small molecule antagonists of the estrogen receptor alpha (ER-alpha) signaling pathway using the BG1 cell line (AID 743080; calls by dose curve;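 further: BG1 cells stimulated with 17beta-estradiol alongside compound; series mostly up to about 70 µM; nearly all actives have a fitted effect of over 25% in size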)
# Procedure, shortened: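 Luciferase inhibition measured with ONE-Glo after 30 min at RT in BG1Luc4E2 cells given test compounds and 17beta-estradiol for 21.5 h at 37 C; CellTiter-Fluor viability read in the same wells beforehand.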
# [8] = qHTS assay to identify small molecule antagonists of the estrogen receptor alpha (ER-alpha) signaling pathway using the BG1 cell line - cell viability counter screen (AID 743081);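 further: compound given together with 17beta-estradiol as the ER stimulus; series mostly up to about 70 µM; nearly all actives have a fitted effect of over 45% in size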
# Aromatase (Homo sapiens) = Aromatase (Homo sapiens) (UniProt P11511); experiment: qHTS assay to identify aromatase inhibitors (AID 743083); further: series mostly up to about 70 µM; nearly all actives have a fitted effect of over 55% in size
# [9] = qHTS assay to identify aromatase inhibitors - cell viability counter screen (AID 743084);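 further: cells stimulated with testosterone during compound exposure; nearly all actives have a fitted effect of over 55% in size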
# [10] = molecular target: Aryl hydrocarbon receptor (Homo sapiens) (UniProt P35869); experiment: qHTS assay to identify small molecule that activate the aryl hydrocarbon receptor (AhR) signaling pathway (AID 743085);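 further: HG2L7.5c1 human HepG2 liver cells with stably integrated DRE-driven firefly reporter; series mostly up to about 70 µM; nearly all actives have a fitted effect of over 15% in size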
# Procedure, shortened: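 AhR agonist activity is inferred from enhanced light output of a DRE-controlled firefly luciferase reporter in HepG2 cells, measured with ONE-Glo following 24 h treatment at 37C.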
# [11] = qHTS assay to identify small molecule that activate the aryl hydrocarbon receptor (AhR) signaling pathway - cell viability counter screen (AID 743086);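 further: HepG2 liver cells carrying the AhR DRE luciferase reporter; series mostly up to about 70 µM; nearly all actives have a fitted effect of over 45% in size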
# Procedure, shortened: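 HepG2-AhR-luc (HG2L7.5c1) cells, 4000/well, treated 24 h at 37 C with compound; viability measured as CellTiter-Fluor fluorescence after 30 min in the same wells as the luciferase read.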
# [12] = molecular target: Peroxisome proliferator-activated receptor gamma (Homo sapiens) (UniProt P37231); experiment: qHTS assay to identify small molecule agonists of the peroxisome proliferator-activated receptor gamma (PPARg) signaling pathway (AID 743094; active means well fitted activation curve with a large enough effect in the signal ratio in the repeat runs, not every such curve was filed as active; the % refers to the signal ratio)
# Procedure, shortened: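 Cells from the PPARg UAS-bla HEK293H line are plated and incubated 5 h at 37C. Compounds in DMSO are pinned in and left 17 h at 37C. LiveBLAzer B/G substrate is then added for 1 h at room temperature before fluorescence is measured.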
# [13] = qHTS assay to identify small molecule antagonists of the peroxisome proliferator-activated receptor gamma (PPARg) signaling pathway - cell viability counter screen (AID 743194); further: nearly all actives have a fitted effect of over 55% in size
# Procedure, shortened: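 Cytotoxicity counter screen in PPARg-bla HEK293H cells, same wells as reporter assay. Compounds plus 50 nM rosiglitazone (final) for 17 h at 37 C, then viability read by CellTiter-Glo luminescence.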
# [14] = qHTS assay for small molecule agonists of the antioxidant response element (ARE) signaling pathway - cell viability counter screen (AID 743203; calls by dose curve; further: nearly all actives have a fitted effect of over 55% in size)
# Procedure, shortened: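 Cytotoxicity was tested in parallel with the ARE reporter screen. ARE-bla HepG2 cells were exposed to compounds for 16 hrs, and viability was taken from CellTiter-Glo luminescence.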
# [15] = qHTS assay for small molecule activators of the heat shock response signaling pathway - cell viability counter screen (AID 743209); further: nearly all actives have a fitted effect of over 50% in size
# Procedure, shortened: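 Cytotoxicity counter screen run in parallel with the HSE beta-lactamase reporter, using the same wells. HeLa HSE-bla cells received compound for 5 h at 37 C; ATP-based CellTiter-Glo luminescence was measured after 30 min at room temperature.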
# [16] = qHTS assay to identify small molecule antagonists of the thyroid receptor (TR) signaling pathway (AID 743065)
# Procedure, shortened: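 GH3.TRE-Luc rat pituitary cells (two TREs driving luciferase) were dosed with compound, then stimulated with 1 nM T3 (final) for 23.5 h at 37 C. ONE-Glo luminescence was the read-out, with CellTiter-Fluor fluorescence as the cytotoxicity counter-screen.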
# [17] = molecular target: Peroxisome proliferator-activated receptor gamma (Homo sapiens) (UniProt P37231); experiment: qHTS assay to identify small molecule antagonists of the peroxisome proliferator-activated receptor gamma (PPARg) signaling pathway (AID 743191; calls by dose curve; further: series mostly up to about 63 µM; nearly all actives have a fitted effect of over 30% in size)
# Procedure, shortened: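 GeneBLAzer PPARg UAS-bla HEK293H cells, 5 h post-plating, exposed to compounds 17 h at 37C. LiveBLAzer B/G FRET substrate added for 1 h at room temperature; beta-lactamase reporter read by fluorescence intensity.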
# [18] = qHTS assay for small molecule agonists of the antioxidant response element (ARE) signaling pathway (AID 743202; active means well fitted activation curve with a large enough effect in the signal ratio in the repeat runs, not every such curve was filed as active; the % refers to the signal ratio)
# Procedure, shortened: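 HepG2 ARE-bla reporter line, 2,000 cells/well; 5 h preincubation 37 C/5% CO2; compound (DMSO) 16 h 37 C; B/G FRET substrate 2 h RT; fluorescence intensity.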
# [19] = qHTS assay for small molecule activators of the heat shock response signaling pathway (AID 743210; active means well fitted activation curve with a large enough effect in the signal ratio in the repeat runs, with a control signal flat, not every such curve was filed as active; the % refers to the signal ratio;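 further: HeLa cells with beta-lactamase reporter driven by heat shock elements; series mostly up to about 63 µM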)
# Procedure, shortened: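 Beta-lactamase reporter read-out: FRET substrate fluorescence after 2.5 h at RT, following 5 h compound treatment at 37 C of HeLa cells carrying HSE-driven bla reporter; quantitative HTS format.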
# Chain of Estrogen receptor (Homo sapiens) (P03372 whole entry, looked up): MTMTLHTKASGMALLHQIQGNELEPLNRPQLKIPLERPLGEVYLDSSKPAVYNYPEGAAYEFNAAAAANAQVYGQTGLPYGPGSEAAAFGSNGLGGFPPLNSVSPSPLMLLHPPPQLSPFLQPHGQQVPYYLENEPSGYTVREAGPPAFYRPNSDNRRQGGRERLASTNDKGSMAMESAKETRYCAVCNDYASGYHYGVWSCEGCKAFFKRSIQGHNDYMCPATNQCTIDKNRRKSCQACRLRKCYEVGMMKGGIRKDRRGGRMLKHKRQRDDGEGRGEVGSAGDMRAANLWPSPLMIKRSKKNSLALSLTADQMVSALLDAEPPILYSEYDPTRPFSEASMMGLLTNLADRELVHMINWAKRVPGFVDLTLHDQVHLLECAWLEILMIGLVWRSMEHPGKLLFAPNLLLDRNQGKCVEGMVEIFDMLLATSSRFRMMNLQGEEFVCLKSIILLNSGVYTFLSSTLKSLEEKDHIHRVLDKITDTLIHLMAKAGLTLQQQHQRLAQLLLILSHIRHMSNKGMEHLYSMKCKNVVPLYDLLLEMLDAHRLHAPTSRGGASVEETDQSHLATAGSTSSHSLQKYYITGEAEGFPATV
# Chain of Aryl hydrocarbon receptor (Homo sapiens) (P35869 whole entry, looked up): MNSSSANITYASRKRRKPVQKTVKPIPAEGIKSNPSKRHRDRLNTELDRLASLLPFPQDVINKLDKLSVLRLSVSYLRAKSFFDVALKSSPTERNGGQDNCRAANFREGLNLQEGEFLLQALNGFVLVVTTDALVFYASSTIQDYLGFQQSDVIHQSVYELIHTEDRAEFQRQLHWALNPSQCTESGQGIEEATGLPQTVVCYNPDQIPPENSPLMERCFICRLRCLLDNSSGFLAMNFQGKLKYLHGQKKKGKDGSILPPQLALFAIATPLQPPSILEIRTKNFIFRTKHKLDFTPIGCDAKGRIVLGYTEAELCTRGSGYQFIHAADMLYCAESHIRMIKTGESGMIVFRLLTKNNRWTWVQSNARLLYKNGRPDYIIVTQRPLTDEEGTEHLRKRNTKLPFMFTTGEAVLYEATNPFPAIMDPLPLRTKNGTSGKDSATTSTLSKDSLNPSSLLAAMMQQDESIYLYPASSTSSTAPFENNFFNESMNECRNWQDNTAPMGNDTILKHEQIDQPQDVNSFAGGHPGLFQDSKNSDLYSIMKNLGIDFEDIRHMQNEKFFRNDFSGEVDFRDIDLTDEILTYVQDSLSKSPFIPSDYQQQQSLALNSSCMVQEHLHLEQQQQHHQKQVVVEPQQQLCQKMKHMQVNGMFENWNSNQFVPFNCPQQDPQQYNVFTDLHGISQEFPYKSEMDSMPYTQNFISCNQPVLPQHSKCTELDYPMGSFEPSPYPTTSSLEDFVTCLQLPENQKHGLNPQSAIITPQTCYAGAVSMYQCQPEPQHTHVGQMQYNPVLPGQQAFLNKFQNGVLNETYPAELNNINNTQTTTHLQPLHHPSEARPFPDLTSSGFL
# Chain of Aromatase (Homo sapiens) (P11511 whole entry, looked up): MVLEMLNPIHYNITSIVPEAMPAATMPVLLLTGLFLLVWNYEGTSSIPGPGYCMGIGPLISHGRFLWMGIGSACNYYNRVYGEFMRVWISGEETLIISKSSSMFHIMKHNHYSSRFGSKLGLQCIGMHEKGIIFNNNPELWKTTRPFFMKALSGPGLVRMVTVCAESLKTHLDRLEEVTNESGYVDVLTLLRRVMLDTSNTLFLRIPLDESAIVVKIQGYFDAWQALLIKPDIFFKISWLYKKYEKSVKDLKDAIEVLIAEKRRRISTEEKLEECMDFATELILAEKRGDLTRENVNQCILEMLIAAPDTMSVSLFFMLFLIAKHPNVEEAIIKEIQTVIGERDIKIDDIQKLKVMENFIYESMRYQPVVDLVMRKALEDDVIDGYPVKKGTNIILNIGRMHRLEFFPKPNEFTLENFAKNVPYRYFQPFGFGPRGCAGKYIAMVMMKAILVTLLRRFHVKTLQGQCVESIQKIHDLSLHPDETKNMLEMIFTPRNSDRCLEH
# Chain of Peroxisome proliferator-activated receptor gamma (Homo sapiens) (P37231 whole entry, looked up): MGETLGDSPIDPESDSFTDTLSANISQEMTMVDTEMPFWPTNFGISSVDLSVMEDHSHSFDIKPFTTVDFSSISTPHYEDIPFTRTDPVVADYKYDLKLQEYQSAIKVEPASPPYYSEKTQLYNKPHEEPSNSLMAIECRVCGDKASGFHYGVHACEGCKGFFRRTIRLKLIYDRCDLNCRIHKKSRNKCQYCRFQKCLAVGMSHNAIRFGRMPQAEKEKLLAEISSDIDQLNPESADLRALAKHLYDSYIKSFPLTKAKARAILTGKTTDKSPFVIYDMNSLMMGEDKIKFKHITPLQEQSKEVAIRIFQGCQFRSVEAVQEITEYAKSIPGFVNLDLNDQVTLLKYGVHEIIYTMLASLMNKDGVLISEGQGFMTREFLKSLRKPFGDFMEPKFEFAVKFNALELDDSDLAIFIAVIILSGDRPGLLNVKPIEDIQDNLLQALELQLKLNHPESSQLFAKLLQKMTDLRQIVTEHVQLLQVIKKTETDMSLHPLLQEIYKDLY
compound,measurement,setting,value
CCCC/C=C/C=C\C=O,Potency,[1],inactive
same,outcome,[2],inactive
same,outcome,[3],inactive
same,outcome,[4],inactive
same,outcome,[5],inactive
same,Potency,[6],inactive
same,Potency,[7],inactive
same,outcome,[8],inactive
same,Potency,Aromatase (Homo sapiens),inactive
same,Potency,[9],inactive
same,Potency,[10],inactive
same,Potency,[11],inactive
same,outcome,[12],inactive
same,outcome,[13],inactive
same,outcome,[14],inactive
same,outcome,[15],inactive
CC(COC(C)(C)C)OCCCO (stereo not given),Potency,[1],inactive
same,Potency,[16],inactive
same,outcome,[4],inactive
same,outcome,[8],inactive
same,Potency,Aromatase (Homo sapiens),inactive
same,Potency,[9],inactive
same,Potency,[10],inactive
same,Potency,[11],inactive
same,outcome,[12],inactive
same,Potency,[17],inactive
same,outcome,[13],inactive
same,Potency,[18],inactive
same,outcome,[15],inactive
same,outcome,[19],inactive
C[C@H](CCC(=O)O)[C@H]1CC[C@H]2[C@@H]3C(=O)C[C@@H]4CC(=O)CC[C@]4(C)[C@H]3CC(=O)[C@]12C,outcome,[2],inactive
same,outcome,[3],inactive
same,outcome,[4],inactive
same,outcome,[5],inactive
same,Potency,[6],inactive
same,Potency,[7],inactive
same,outcome,[8],inactive
same,Potency,Aromatase (Homo sapiens),inactive
same,Potency,[9],inactive
same,Potency,[10],inactive
same,Potency,[11],inactive
same,outcome,[12],inactive
same,Potency,[17],inactive
same,outcome,[13],inactive
same,Potency,[18],inactive
same,outcome,[14],inactive
same,outcome,[19],inactive
CC(C)C(=O)OCc1cccc(OC(=O)[C@@H]2N3C(=O)[C@@H](NC(=O)Cc4ccccc4)[C@H]3SC2(C)C)c1,Potency,[17],inactive
same,outcome,[13],inactive
same,Potency,[18],inactive
O=C1CC(c2ccc(Cl)cc2)CC(=O)N1,Potency,[17],inactive
same,outcome,[13],inactive
same,Potency,[18],inactive
same,outcome,[15],inactive
same,outcome,[19],inactive
CC(C)=CCOC(=O)c1ccccc1,Potency,[16],inactive
same,outcome,[2],inactive
same,outcome,[4],inactive
same,outcome,[8],inactive
same,Potency,[11],inactive
same,outcome,[13],inactive
same,outcome,[14],inactive
same,outcome,[15],inactive
same,outcome,[19],inactive
CC(C)CC(=O)O,outcome,[4],inactive
same,outcome,[5],inactive
same,Potency,[6],inactive
same,Potency,[7],inactive
same,outcome,[8],inactive
same,Potency,Aromatase (Homo sapiens),inactive
same,Potency,[9],inactive
same,Potency,[11],inactive
same,outcome,[12],inactive
same,outcome,[13],inactive
same,outcome,[14],inactive
same,outcome,[15],inactive
same,outcome,[19],inactive
CCCCOC(=O)c1ccccc1,outcome,[3],inactive
same,outcome,[4],inactive
same,outcome,[5],inactive
same,Potency,[6],34.4 µM (active)
same,Potency,[7],inactive
same,outcome,[8],inactive
same,Potency,Aromatase (Homo sapiens),inactive
same,Potency,[9],inactive
same,Potency,[17],inactive
same,outcome,[13],inactive
same,Potency,[18],inactive
same,outcome,[14],inactive
same,outcome,[15],inactive
C[C@@H]1O[C@@H](O[C@@H]2[C@@H](O)[C@H](OCCc3ccc(O)c(O)c3)O[C@H](CO[C@@H]3O[C@H](CO)[C@@H](O)[C@H](O)[C@H]3O)[C@H]2OC(=O)/C=C/c2ccc(O)c(O)c2)[C@H](O)[C@H](O)[C@H]1O,Potency,[16],inactive
same,outcome,[2],inactive
same,outcome,[4],inactive
same,Potency,Aromatase (Homo sapiens),inactive
same,Potency,[9],inactive
same,Potency,[11],inactive
same,Potency,[17],inactive
same,outcome,[13],inactive
same,outcome,[14],inactive
same,outcome,[15],inactive
same,outcome,[19],inactive
N[C@@H](CCC(=O)N[C@@H](CS)C(=O)NCC(=O)O)C(=O)O,outcome,[4],inactive
same,outcome,[8],inactive
same,Potency,Aromatase (Homo sapiens),inactive
same,Potency,[9],inactive
same,Potency,[10],inactive
same,Potency,[11],inactive
same,outcome,[13],inactive
same,outcome,[15],inactive
same,outcome,[19],inactive
COc1ccc(Br)c(C)c1,Potency,[16],inactive
same,outcome,[2],inactive
same,outcome,[4],inactive
same,outcome,[8],inactive
same,Potency,Aromatase (Homo sapiens),inactive
same,Potency,[9],inactive
same,Potency,[10],inactive
same,Potency,[11],inactive
same,outcome,[12],inactive
same,outcome,[13],inactive
same,Potency,[18],inactive
same,outcome,[14],inactive
same,outcome,[15],inactive
same,outcome,[19],inactive
CCCCCCCCCCCCCC,outcome,[4],inactive
same,outcome,[8],inactive
same,Potency,Aromatase (Homo sapiens),inactive
same,Potency,[9],inactive
same,Potency,[10],inactive
same,Potency,[11],inactive
same,outcome,[12],inactive
same,outcome,[13],inactive
same,outcome,[14],inactive
same,outcome,[15],inactive
same,outcome,[19],inactive
CC1=C(C(=O)O)N2C(=O)[C@@H](NC(=O)[C@H](N)c3ccc(O)cc3)[C@H]2SC1,outcome,[4],inactive
same,outcome,[8],inactive
same,Potency,Aromatase (Homo sapiens),inactive
same,Potency,[9],inactive
same,Potency,[10],inactive
same,Potency,[11],inactive
same,outcome,[13],inactive
same,outcome,[14],inactive
same,outcome,[15],inactive
same,outcome,[19],inactive
CCOCCOC(=O)/C=C/c1ccc(OC)cc1,Potency,[17],inactive
same,outcome,[13],inactive
same,outcome,[14],inactive
same,outcome,[15],inactive
same,outcome,[19],inactive
COCCc1ccc(OCC2CO2)cc1 (stereo not given),outcome,[13],inactive
same,outcome,[14],inactive
same,outcome,[15],inactive
same,outcome,[19],inactive
Cc1ccc2ccc(Cl)cc2n1,Potency,[17],inactive
same,outcome,[13],inactive
same,outcome,[19],inactive
CC(C)CCCCOC(=O)c1ccccc1C(=O)OCCCCC(C)C,Potency,[16],inactive
same,outcome,[2],inactive
same,outcome,[4],inactive
same,outcome,[8],inactive
same,Potency,Aromatase (Homo sapiens),inactive
same,Potency,[10],inactive
same,outcome,[12],inactive
same,Potency,[17],inactive
same,outcome,[13],inactive
same,Potency,[18],inactive
same,outcome,[14],inactive
same,outcome,[15],inactive
CCn1ccc(NS(=O)(=O)c2ccc(N)cc2)nc1=O,outcome,[13],inactive
same,outcome,[14],inactive
same,outcome,[19],inactive
CN1CCN(CC(=O)N2c3ccccc3C(=O)Nc3cccnc32)CC1,outcome,[4],inactive
same,outcome,[5],inactive
same,Potency,[6],inactive
same,Potency,[7],inactive
same,outcome,[8],inactive
same,Potency,Aromatase (Homo sapiens),inactive
same,Potency,[10],inactive
same,Potency,[11],inactive
same,outcome,[12],inactive
same,"ratio activity, negative = inhibition",[17],0.895% [at 5.95 µM]
same,"activity change, negative = cytotoxicity",[13],4.99% [at 5.95 µM]
same,activation,[18],3.2% [at 8.36 µM]
same,"viability change, negative = cytotoxic",[14],1.72% [at 8.36 µM]
same,activation,[19],-0.267% [at 5.95 µM]
Cc1ccccc1C(=O)Nc1ccc(C(=O)N2CCCC(N(C)C)c3ccccc32)cc1 (stereo not given),outcome,[13],inactive
same,outcome,[14],inactive
same,outcome,[15],inactive
same,outcome,[19],inactive
